Results reported in PubChem BioAssay (NCI).
This is part of a sample that, as a whole, favours compounds with a hit. Of some 79,000 tested, about 15% had one in any assay. A number with no mark means an inactive call. Calls of active or inactive are those of the source. Rule as the data show it: active = growth inhibition above about 70%; inactive = the rest.

Assay: NCI Yeast Anticancer Drug Screen. Data for the rad18 strain (AID 177)
Conditions: S. cerevisiae rad18 mutant growth inhibition, active compounds read high
Method: Growth inhibition of yeast strains with defined genetic alterations is measured as a screen for potential anti-cancer activity. Selected strains with alterations in DNA damage repair or cell cycle control were exposed to compounds and growth inhibition was measured relative to vehicle treated controls. The strain used in this assay is rad18

CCOP1(=O)C=C(Sc2ccc([N+](=O)[O-])cc2[N+](=O)[O-])C(C)(C)O1 (stereo not given)
growth inhibition (at 1.2 µM): 0% | growth inhibition (at 3.7 µM): 9% | growth inhibition (at 11.0 µM): 28% | growth inhibition (at 33.0 µM): 66% | growth inhibition (at 100.0 µM): 92% (active)

O=C1C=CC(=O)N1c1ccc(I)cc1
growth inhibition (at 1.2 µM): 27% | growth inhibition (at 3.7 µM): 35% | growth inhibition (at 11.0 µM): 49% | growth inhibition (at 33.0 µM): 99% (active) | growth inhibition (at 100.0 µM): 99% (active)

Clc1cc(-c2ccccc2)nc2ccccc12
growth inhibition (at 1.2 µM): 16% | growth inhibition (at 3.7 µM): 9% | growth inhibition (at 11.0 µM): 25% | growth inhibition (at 33.0 µM): 59% | growth inhibition (at 100.0 µM): 91% (active)

CCCCCC#CCOC(=O)C(=[N+]=[N-])P(=O)(c1ccccc1)c1ccccc1
growth inhibition (at 1.2 µM): 7% | growth inhibition (at 3.7 µM): 8% | growth inhibition (at 11.0 µM): 7% | growth inhibition (at 33.0 µM): 14% | growth inhibition (at 100.0 µM): 96% (active)

OCCN(CCO)c1ccc2c(c1)Cc1ccccc1-2
growth inhibition (at 1.2 µM): -8% | growth inhibition (at 3.7 µM): 4% | growth inhibition (at 11.0 µM): 18% | growth inhibition (at 33.0 µM): 82% (active) | growth inhibition (at 100.0 µM): 90% (active)

Nc1ccc2c(=S)c3ccccc3[nH]c2c1
growth inhibition (at 1.2 µM): 2% | growth inhibition (at 3.7 µM): -2% | growth inhibition (at 11.0 µM): -8% | growth inhibition (at 33.0 µM): 4% | growth inhibition (at 100.0 µM): 67%

Cc1ccc(I)cc1N=C=S
growth inhibition (at 1.2 µM): 10% | growth inhibition (at 3.7 µM): 24% | growth inhibition (at 11.0 µM): 41% | growth inhibition (at 33.0 µM): 86% (active) | growth inhibition (at 100.0 µM): 99% (active)

O=C1c2ccccc2C(=O)c2cc(S(=O)(=O)Nc3ccccc3)ccc21
growth inhibition (at 1.2 µM): 0% | growth inhibition (at 3.7 µM): 2% | growth inhibition (at 11.0 µM): 9% | growth inhibition (at 33.0 µM): 19% | growth inhibition (at 100.0 µM): -78%
